# About 83,000 compounds went through this panel and 20% of them were active in at least one assay; those are over-represented in the sample as a whole.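 Single-concentration screen, 48 h exposure, 96-well plates. Endpoint: percent growth. Below 10 = active.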 Unmarked numbers belong to inactive results. Activity calls are given as the source filed them.
# System: OVCAR-4 ovarian
# Assay: NCI-60 one-dose screen, 48 h (100 = growth as untreated, 0 = no growth, -100 = all killed)
# Conditions: 10 µM unless noted
# Experimental: Growth inhibition of the OVCAR-4 human tumor cell line is measured as a screen for anti-cancer activity. Cells are grown in 96 well plates and exposed to the test compound for 48 hours. Compounds are tested at a single concentration, which is 10^-5 M for most compounds. The reported endpoint is percent growth (GI% or GIPRCNT), where numbers from 0 - 100% represent growth inhibition, and numbers from -100% - 0 represent cell death. For example, a value of 40 represents 60% growth inhibition. A value of 0 means no net growth occurred over the course of the experiment. A value of -40 indicates 40% of cells at the beginning of the experiment died by the end of the experiment. A value of -100 means all cells are dead at the end of the experiment.
# NCI-60 Human Tumor Cell Lines Screen was performed using the standard one-dose NCI protocol, which is described in more detail at https://dtp.cancer.gov/discovery_development/nci-60/default.htm.
# Compounds with GIPRCNT values below 10 were considered active. Activity score was based on GIPRCNT using the following formula: […]
# Score is 0 for GIPRCNT values of 100 or above, 50 for GIPRCNT values of 0, and 100 for GIPRCNT values of -100.
row,SMILES,growth
1,O=C(/C=C1\C=CN(CCCCO)c2ccccc21)n1ccc2ccccc21,107%
2,CCCCCCNC(=O)Oc1ccc(/C(=C(/C)c2ccc(OC)cc2)c2ccc(OCCN3CCCC3)cc2)cc1,84.8%
3,COc1ccc([C@@H]2[C@@H](O)C(=O)N2c2cc(OC)c(OC)c(OC)c2)cc1,59.3%
4,CCOC(=O)c1c(NCC(=O)Nc2cccc([N+](=O)[O-])c2)sc2c1CCCC2,-45.2% (active)
5,COc1ccc2c(C3=C(c4cn(C)c5ccccc45)C(=O)NC3=O)coc2c1,79%
6,COc1ccccc1/C=C/C(=O)c1nnn(-c2ccc(C(=O)O)cc2)c1C,101%
7,CS(=O)(=O)c1ccc2c(c1)c1c(n2Cc2ccc(Cl)cc2)CCCC1,75.1%
8,O=C(Nc1cccc(-c2nc(-c3ccc(NC(=O)c4cccnc4)cc3Cl)no2)c1)Nc1ccc(NC(=O)C2CC2)c(C(F)(F)F)c1,-74.1% (active)
9,C=C(C)[C@@H]1CC[C@]2(C(=O)ON)CC[C@]3(C)[C@H](CC[C@@H]4[C@@]5(C)C/C(=C/c6ccc(Br)cc6)C(=O)C(C)(C)[C@@H]5CC[C@]43C)[C@@H]12,75.5%
10,Cn1cc(-c2nn3cc(-c4cccnc4)nc3s2)c2cc(F)ccc21,104%
11,O=C(Nc1ccc(F)cc1)c1cc(-c2ccc(F)cc2F)ccc1O,11.2%
12,COc1ccc(Cn2cc3c(c2-c2cc(OC)c(OC)c(OC)c2)CCCc2cnoc2-3)cc1,62.3%
13,CCN1CCN(Cc2ccc(C(=O)Nc3nc4ccc(Oc5ccnc(C(=O)NC)c5)cc4s3)cc2C(F)(F)F)CC1,61%
14,O=C1c2c(c3c4ccc(Br)cc4oc3c3[nH]c4ccccc4c23)C(=O)N1CCO,89.7%
15,Cc1ccc(-c2cc(-c3cccc4ccccc34)n3c(n2)nc2ccccc23)cc1,79.6%
16,C=CCn1c(SCC(=O)Nc2cccc(C(=O)/C=C/c3ccccc3)c2)nc2ccccc2c1=O,88%
17,CC(C)(C)OC(=O)N1CCN(S(=O)(=O)/N=C2\NC(=O)NC2=C(Cl)Cl)CC1,100%
18,O=C(CCCCCCN1CC(=O)N2[C@@H](c3cccc(Cl)c3)c3[nH]c4ccccc4c3C[C@H]2C1=O)NO,61%
19,C=CCn1c(SCC(=O)Nc2cccc(C(=O)/C=C/c3ccc(OC)c(OC)c3)c2)nc2ccccc2c1=O,87.6%
20,CCN1C(=O)N(CC)C2SC(N/N=C/c3ccccc3F)=NC21 (stereo not given),68.4%

row,SMILES,growth
1,COc1cc2cc(Oc3ccc(NC(=O)Nc4cc(C(F)(F)F)cc(C(F)(F)F)c4)cc3)c(C)nc2cc1OCCN(C)C,104%
2,Cn1c2ccccc2c2c3c(c4c5ccc(Br)cc5oc4c21)C(=O)N(O)C3=O,85.3%
3,CS(=O)c1nccc(-c2c(-c3ccc(F)c(OCCc4ccccc4)c3)nc3sccn23)n1 (stereo not given),102%
4,CCOC(=O)c1c(NCC(=O)Nc2ccc(Br)cc2)sc2c1CCCC2,35.5%
5,Nc1ccc(-c2nnc(SCc3ccc(O)c4ncccc34)n2-c2ccccc2)cc1,12.4%
6,NC(=S)N/N=C(/C=C/c1cn(-c2ccccc2)nc1-c1ccc(Cl)cc1)c1cc2ccccc2oc1=O,39.4%
7,CC1CCc2c(sc3nc(SCC(=O)N/N=C/c4cccc(O)c4O)n(-c4ccccc4)c(=O)c23)C1 (stereo not given),84.7%
8,CN1CCN(Cc2ccc(NC(=O)c3cncc(C#Cc4cnc5ccc(NC6CCOCC6)nn45)c3)cc2C(F)(F)F)CC1,-29.1% (active)
9,Cn1cc2c(c1)-c1c(sc3nc(-c4ccc(NC(=O)Nc5cc(C(C)(C)C)on5)cc4)cn13)CC2,57.7%
10,COc1cc2cc(Oc3ccc(NC(=O)Nc4cccc(C(F)(F)F)c4)cc3)c(C)nc2cc1OCCN(C)C,92.9%
11,C=CCn1c(SCC(=O)Nc2cccc(C(=O)/C=C/c3cc(OC)c(OC)c(OC)c3)c2)nc2ccccc2c1=O,66.5%
12,Oc1ccc(-c2nnc(SCc3ccc(O)c4ncccc34)o2)cc1,9.9% (active)
13,Oc1ccccc1-c1nnc(SCc2ccc(O)c3ncccc23)o1,35.9%
14,CCOC(=O)C1=C(C)Nc2nc3ccccc3n2C1c1ccccc1 (stereo not given),83.7%
15,CC1OC(O[C@@H]2C(O)C(CO)OC(O[C@H]3COC(O[C@H]4CC[C@]5(C)[C@H]6CC[C@]78OC[C@@]9(CC[C@](C)(C=O)C[C@H]97)[C@H](O)C[C@@]8(C)[C@]6(C)CC[C@H]5C4(C)C)[C@@H](OC4OC(CO)[C@@H](O)[C@@H](O)[C@@H]4O)[C@@H]3O)[C@H]2OC2OC[C@@H](O)[C@@H](O)[C@@H]2O)[C@@H](O)[C@@H](O)[C@H]1O (stereo not given in full),-50.9% (active)
16,O=[N+]([O-])c1ccc(-c2nnc(SCc3ccc(O)c4ncccc34)n2-c2ccccc2)cc1,50.6%
17,CCC(CC)n1c(=O)c(SC2=NC3C(NN2)N(CC)C(=O)N3CC)c(C(=O)O)c2ccccc21 (stereo not given),65%
18,O=C1[C@@H]2Cc3c([nH]c4ccccc34)[C@H](c3c(Cl)cccc3Cl)N2C(=O)CN1C1CCN(Cc2c(F)cccc2F)CC1,76.3%
19,Cc1cc(=O)n2nc(-c3cn(C)c4ccc(Cl)cc34)sc2n1,93.7%
20,CCOC(=O)C1=C(C)Nc2nc3ccccc3n2C1c1cccc(Br)c1 (stereo not given),88.9%
